This is an account of results in the supplement of paper PMC10338343.

± gives the standard deviation.

The first test relates to MILI (PIWIL2) piRISC loaded with L1MC piRNA (26 nt). The test is described as follows: pre-steady-state target cleavage rate (min^-1); guide: L1MC piRNA 5'p-UAACUAAAUACUAUGCAAGCUGUAGG; MIWI and MILI are mouse PIWI proteins and EfPiwi is from a freshwater sponge; tags in brackets are library labels; higher = faster piRNA-guided slicing of the target. The note with it: auxiliary factor: 500 nM mouse GTSF1. As to the method:
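Cleave-'n-Seq: a library of target RNAs (target site embedded in constant flanks, ACAGCATTCCGCGTTAGTGATATCCG... 5' flank; DNA-blocked outside the site) at 0.1 nM was incubated with 1 nM active mouse MILI or MIWI piRISC (synthetic 5'-monophosphorylated piRNA guide) with or without 500 nM mouse GTSF1 at 33 °C for 1 min to 16 h. Uncleaved targets were sequenced and normalised to non-target controls, and the pooled three trials were fitted to a burst-and-steady-state model to give the pre-steady-state cleavage rate (min^-1; k3 is constrained to at most 1e-4). Sequence is the target site only; target names encode pairing extent (gX:gY) and contiguous / 1-mismatch / 2-mismatch / bulge geometry. Fits with R² ≤ 0 are excluded.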
As for UCCUGGAUGUCGUACCAUAGUAUUUAGUUA, the “pre-steady-state target cleavage rate” value worked out at 0.0168 ± 0.0047. As for UCCUCCUACAGCUUGCAUAGUAUUAUAGUUA, the “pre-steady-state target cleavage rate” value turned out to be 0.258 ± 0.019. With UCCUGGAACGCUUGCAUAGUAUUUAGUUA, the “pre-steady-state target cleavage rate” value turned out to be 0.239 ± 0.015. Still for that read-out and setting: then UCCUGGAACACGUUGCAUAGUAUUUAGUUA, with 0.193 ± 0.014; and UCCUGGAUGAGCUCUGCAUAGUAUUUAGUUA, with 0.171 ± 0.01. The same measure, in the same setting: with UCCUGGAUGAGCUUGGAUAGUAUAUAGUUA the figure was 0.122 ± 0.017. On the same count and under the same terms, with “UCCUGGAUGUCGAUGCAUAGUAUUUAGUUC [g2:g17:cont:t1C]” the figure was 0.0657 ± 0.0091; with UCCUGGAUGAGCUUCCAAAGUAUUUAGUUA, 0.0331 ± 0.0072; with UCCUGGAACAGCUAGCAUAGUUUUUAGUUA, 0.0448 ± 0.0092. UCCUGCUACACUUGCAUAGUAUUUAGUUA: the “pre-steady-state target cleavage rate” value worked out at 0.268 ± 0.021. On the same count and under the same terms, with UCCUGGAAGAGCUAGCAUAGUAUUUAGUUA the figure was 0.212 ± 0.016; with UCCUCCUACAGCUUGCAUAGUUUUAAGUUA, 0.0543 ± 0.012; with UCCUGGAACAGCGUGCAUAGUAUUUAGUUA, 0.282 ± 0.017. Still for that read-out and setting: with “UCCUCCUACAGCUUGCAUAGUAUUUAGUUC [g2:g26:cont:t1C]” the figure was 0.283 ± 0.016; with UCCUGGAUCAGCUUGCAUAGUAUUUAGCUA, 0.00534 ± 0.0036. On the same count and under the same terms, with UCCUGGAACAGCUUGCAUAGUAUUCAGUUA the figure was 0.228 ± 0.042. Regarding UCCUGGUACAGCUUGCAUAGUGUUUAGUUA, the “pre-steady-state target cleavage rate” value came out at 0.162 ± 0.026. Still for that read-out and setting: then UCCUGGAACAGGUUGCAUUGUAUUUAGUUA, with 0.157 ± 0.014; and UCCUGGAACAGCCUUGCAUAGUAUUUAGUUA, with 0.225 ± 0.019. Still for that read-out and setting: with UCCUGCUACAGCUUGCAUAGGAUUUAGUUA the figure was 0.00856 ± 0.0037; with UCCUCCUACAGUUUGCAUAGUAUUUAGUUA, 0.299 ± 0.013; with UCCUGGAACAGCUUGCAUAGUUAUUUAGUUA, 0.0126 ± 0.0059.

The same test, now with this note: auxiliary factor: none (no GTSF1).
UCCUCCUACAGCUUGCAUAGUAUUAUAGUUA: the “pre-steady-state target cleavage rate” value is 0.00434 ± 0.0022.

For UCCUGGAACGCUUGCAUAGUAUUUAGUUA, the “pre-steady-state target cleavage rate” value was 0.00644 ± 0.0019. The same measure, in the same setting: then UCCUGGAACACGUUGCAUAGUAUUUAGUUA, with 0.01 ± 0.0027. The same measure, in the same setting: with UCCUGGAUGAGCUCUGCAUAGUAUUUAGUUA the figure was 0.0111 ± 0.0033; with UCCUGGAUGAGCUUGGAUAGUAUAUAGUUA, 0.00462 ± 0.0024; with “UCCUGGAUGUCGAUGCAUAGUAUUUAGUUC [g2:g17:cont:t1C]”, 0.00831 ± 0.0023. In the case of UCCUGGAUGAGCUUCCAAAGUAUUUAGUUA, the “pre-steady-state target cleavage rate” value is 0.00379 ± 0.0027. Still for that read-out and setting: with UCCUGGAACAGCUAGCAUAGUUUUUAGUUA the figure was 0.00311 ± 0.0024; with UCCUGCUACACUUGCAUAGUAUUUAGUUA, 0.00611 ± 0.0023; with UCCUGGAAGAGCUAGCAUAGUAUUUAGUUA, 0.00677 ± 0.0024. UCCUGGAACAGCGUGCAUAGUAUUUAGUUA: the “pre-steady-state target cleavage rate” value worked out at 0.00797 ± 0.0029.

Take “UCCUCCUACAGCUUGCAUAGUAUUUAGUUC [g2:g26:cont:t1C]”: the “pre-steady-state target cleavage rate” value amounted to 0.0143 ± 0.0047. In the case of UCCUGGAACAGCUUGCAUAGUAUUCAGUUA, the “pre-steady-state target cleavage rate” value was 0.00292 ± 0.0026. For UCCUGGUACAGCUUGCAUAGUGUUUAGUUA, the “pre-steady-state target cleavage rate” value came to 0.00946 ± 0.0035. For the sequence UCCUGGAACAGGUUGCAUUGUAUUUAGUUA, the “pre-steady-state target cleavage rate” value worked out at 0.00837 ± 0.0019.

Consider UCCUGGAACAGCCUUGCAUAGUAUUUAGUUA, for which the “pre-steady-state target cleavage rate” value was 0.00974 ± 0.003. Still for that read-out and setting: then UCCUCCUACAGUUUGCAUAGUAUUUAGUUA, with 0.00895 ± 0.0021; and UCCUGGAACAGCUUGCAUAGUUAUUUAGUUA, with 0.00339 ± 0.0029.
